In ChEMBL document CHEMBL1961873, “Compounds: GSK PKIS; Assays: Nanosyn kinase panel” (2012):

Experiments:
[1] = target: Fibroblast growth factor receptor 4 (Homo sapiens) (UniProt P22455); conditions: at 1 µM;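 note: reported figure is the averaged percent inhibition of FGFR4, from the GSK PKIS kinase screening panel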
[2] = target: Tyrosine-protein kinase Fgr (Homo sapiens) (UniProt P09769); conditions: at 0.1 µM
[3] = target: Tyrosine-protein kinase Fgr (Homo sapiens) (UniProt P09769); conditions: at 1 µM
[4] = target: Vascular endothelial growth factor receptor 1 (Homo sapiens) (UniProt P17948); conditions: at 0.1 µM
Sequence of Vascular endothelial growth factor receptor 1 (Homo sapiens) (P17948 whole entry): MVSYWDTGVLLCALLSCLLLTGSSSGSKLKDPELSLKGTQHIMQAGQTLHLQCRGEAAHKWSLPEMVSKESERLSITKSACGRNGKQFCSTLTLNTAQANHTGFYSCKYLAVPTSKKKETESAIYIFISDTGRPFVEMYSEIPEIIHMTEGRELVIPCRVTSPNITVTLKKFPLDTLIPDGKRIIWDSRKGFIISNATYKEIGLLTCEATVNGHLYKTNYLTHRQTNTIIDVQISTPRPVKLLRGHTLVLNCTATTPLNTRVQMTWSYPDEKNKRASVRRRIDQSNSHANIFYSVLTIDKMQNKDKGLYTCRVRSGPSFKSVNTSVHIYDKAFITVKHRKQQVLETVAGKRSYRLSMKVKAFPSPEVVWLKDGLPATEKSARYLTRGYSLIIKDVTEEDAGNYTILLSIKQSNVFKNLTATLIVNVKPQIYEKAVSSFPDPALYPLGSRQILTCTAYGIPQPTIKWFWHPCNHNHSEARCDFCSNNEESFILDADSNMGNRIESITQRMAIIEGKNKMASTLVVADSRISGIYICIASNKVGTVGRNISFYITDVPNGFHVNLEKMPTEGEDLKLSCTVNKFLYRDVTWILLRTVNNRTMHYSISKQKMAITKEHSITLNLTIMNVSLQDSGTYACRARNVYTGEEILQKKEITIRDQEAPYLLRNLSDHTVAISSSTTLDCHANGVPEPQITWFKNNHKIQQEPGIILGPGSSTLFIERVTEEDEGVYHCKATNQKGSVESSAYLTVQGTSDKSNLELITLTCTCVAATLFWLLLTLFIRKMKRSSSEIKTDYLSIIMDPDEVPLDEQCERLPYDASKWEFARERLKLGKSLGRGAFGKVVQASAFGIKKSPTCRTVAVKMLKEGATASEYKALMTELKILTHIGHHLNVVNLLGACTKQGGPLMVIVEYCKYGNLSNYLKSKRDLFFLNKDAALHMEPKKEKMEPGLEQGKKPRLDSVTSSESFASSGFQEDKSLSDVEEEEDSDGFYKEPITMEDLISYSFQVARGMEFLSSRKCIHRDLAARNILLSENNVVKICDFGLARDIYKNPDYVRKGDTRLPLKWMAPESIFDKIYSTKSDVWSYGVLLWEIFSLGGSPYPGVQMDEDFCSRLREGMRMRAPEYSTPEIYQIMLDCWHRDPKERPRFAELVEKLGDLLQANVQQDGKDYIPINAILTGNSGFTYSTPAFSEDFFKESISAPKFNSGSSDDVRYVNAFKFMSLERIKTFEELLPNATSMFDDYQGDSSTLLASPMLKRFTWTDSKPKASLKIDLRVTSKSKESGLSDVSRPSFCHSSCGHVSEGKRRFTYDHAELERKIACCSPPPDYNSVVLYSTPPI

[5] = target: Vascular endothelial growth factor receptor 1 (Homo sapiens) (UniProt P17948); conditions: at 1 µM
[6] = target: Receptor-type tyrosine-protein kinase FLT3 (Homo sapiens) (UniProt P36888); conditions: at 0.1 µM
[7] = target: Receptor-type tyrosine-protein kinase FLT3 (Homo sapiens) (UniProt P36888); conditions: at 1 µM
[8] = test system: T1, Receptor-type tyrosine-protein kinase FLT3 (Homo sapiens), P36888 [D835Y]; conditions: at 0.1 µM
T1 sequence (whole entry): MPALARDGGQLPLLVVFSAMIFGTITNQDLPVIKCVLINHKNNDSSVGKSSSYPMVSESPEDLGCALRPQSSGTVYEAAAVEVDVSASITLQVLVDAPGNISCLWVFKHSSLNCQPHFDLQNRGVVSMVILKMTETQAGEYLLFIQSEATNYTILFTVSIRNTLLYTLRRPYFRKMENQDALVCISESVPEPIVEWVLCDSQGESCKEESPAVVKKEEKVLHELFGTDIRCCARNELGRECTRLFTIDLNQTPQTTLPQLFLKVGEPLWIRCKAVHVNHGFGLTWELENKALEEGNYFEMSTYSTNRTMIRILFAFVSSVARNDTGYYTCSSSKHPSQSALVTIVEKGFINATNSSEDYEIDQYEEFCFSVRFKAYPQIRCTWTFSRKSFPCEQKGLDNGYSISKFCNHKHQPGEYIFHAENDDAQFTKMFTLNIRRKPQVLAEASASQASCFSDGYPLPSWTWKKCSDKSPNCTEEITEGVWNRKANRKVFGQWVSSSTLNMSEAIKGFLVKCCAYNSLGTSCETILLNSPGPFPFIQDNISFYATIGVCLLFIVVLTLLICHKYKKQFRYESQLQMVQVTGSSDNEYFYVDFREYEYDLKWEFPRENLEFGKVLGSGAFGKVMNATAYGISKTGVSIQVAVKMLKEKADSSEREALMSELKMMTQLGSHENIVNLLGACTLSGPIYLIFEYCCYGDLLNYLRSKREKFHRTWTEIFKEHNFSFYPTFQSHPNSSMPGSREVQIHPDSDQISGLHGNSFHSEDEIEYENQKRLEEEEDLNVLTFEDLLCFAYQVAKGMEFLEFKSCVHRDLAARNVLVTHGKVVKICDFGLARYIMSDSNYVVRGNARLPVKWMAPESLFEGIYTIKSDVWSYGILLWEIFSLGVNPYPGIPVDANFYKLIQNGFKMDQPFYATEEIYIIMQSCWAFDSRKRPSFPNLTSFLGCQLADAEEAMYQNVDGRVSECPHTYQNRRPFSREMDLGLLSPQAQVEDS

[9] = target: Non-receptor tyrosine-protein kinase TYK2 (Homo sapiens) (UniProt P29597); conditions: at 1 µM;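 note: values are mean percent inhibition of TYK2 kinase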
Sequence of Non-receptor tyrosine-protein kinase TYK2 (Homo sapiens) (P29597 whole entry): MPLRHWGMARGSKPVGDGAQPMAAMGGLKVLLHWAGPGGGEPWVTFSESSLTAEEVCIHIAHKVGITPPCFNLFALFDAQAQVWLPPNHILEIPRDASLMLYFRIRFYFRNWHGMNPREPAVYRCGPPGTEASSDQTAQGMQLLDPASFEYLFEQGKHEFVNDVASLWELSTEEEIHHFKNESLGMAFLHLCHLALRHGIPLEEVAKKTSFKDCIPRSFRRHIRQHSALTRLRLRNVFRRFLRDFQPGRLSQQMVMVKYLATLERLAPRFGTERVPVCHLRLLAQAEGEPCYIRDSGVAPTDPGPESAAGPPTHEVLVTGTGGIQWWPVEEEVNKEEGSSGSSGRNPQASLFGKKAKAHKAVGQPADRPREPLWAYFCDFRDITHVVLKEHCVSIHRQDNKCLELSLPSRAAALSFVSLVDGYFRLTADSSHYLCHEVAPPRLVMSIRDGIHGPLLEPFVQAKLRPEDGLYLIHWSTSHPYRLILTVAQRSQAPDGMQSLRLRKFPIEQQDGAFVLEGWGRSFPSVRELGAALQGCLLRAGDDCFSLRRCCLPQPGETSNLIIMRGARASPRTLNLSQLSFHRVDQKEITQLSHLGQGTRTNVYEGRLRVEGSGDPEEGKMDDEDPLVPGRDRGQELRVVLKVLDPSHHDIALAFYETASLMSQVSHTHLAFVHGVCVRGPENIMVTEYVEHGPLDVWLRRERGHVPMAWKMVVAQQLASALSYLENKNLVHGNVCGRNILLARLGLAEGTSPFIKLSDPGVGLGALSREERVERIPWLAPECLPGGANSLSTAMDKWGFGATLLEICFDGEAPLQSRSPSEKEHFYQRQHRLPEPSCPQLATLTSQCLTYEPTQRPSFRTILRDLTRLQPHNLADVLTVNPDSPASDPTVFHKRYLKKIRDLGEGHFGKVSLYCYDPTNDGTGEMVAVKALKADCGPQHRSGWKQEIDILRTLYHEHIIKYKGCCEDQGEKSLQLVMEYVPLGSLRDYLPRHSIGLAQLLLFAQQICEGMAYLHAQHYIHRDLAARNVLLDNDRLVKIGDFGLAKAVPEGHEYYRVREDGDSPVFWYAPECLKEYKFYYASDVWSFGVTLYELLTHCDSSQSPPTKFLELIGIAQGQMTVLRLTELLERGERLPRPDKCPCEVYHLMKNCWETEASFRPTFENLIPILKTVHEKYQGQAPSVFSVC

[10] = target: T2, Tyrosine-protein kinase receptor TYRO3 (Homo sapiens) (UniProt Q06418); conditions: at 0.1 µM
T2 sequence (whole entry): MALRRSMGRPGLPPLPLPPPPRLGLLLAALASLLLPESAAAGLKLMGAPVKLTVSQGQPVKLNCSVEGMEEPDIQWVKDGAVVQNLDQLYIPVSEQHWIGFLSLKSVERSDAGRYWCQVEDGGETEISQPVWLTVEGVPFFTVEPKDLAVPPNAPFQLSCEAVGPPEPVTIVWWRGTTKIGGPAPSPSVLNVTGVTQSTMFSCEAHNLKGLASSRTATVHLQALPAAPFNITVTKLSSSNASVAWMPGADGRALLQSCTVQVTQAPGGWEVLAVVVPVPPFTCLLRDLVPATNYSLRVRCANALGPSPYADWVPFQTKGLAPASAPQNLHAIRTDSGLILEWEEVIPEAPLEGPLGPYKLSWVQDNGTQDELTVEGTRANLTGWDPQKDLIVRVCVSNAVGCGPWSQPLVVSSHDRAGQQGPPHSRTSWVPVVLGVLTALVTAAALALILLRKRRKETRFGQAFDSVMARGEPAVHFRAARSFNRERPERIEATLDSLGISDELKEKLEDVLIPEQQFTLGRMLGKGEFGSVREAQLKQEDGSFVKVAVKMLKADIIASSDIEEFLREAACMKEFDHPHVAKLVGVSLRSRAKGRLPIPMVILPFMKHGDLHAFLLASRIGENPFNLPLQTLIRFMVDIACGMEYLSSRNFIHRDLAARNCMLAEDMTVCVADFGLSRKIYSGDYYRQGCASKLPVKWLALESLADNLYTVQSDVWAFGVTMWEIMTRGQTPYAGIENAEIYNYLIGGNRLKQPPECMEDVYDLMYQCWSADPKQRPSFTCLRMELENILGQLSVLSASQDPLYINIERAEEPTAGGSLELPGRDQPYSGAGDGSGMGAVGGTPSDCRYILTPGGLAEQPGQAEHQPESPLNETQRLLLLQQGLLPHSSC

[11] = target: T2, Tyrosine-protein kinase receptor TYRO3 (Homo sapiens); conditions: at 1 µM
[12] = target: Tyrosine-protein kinase Yes (Homo sapiens) (UniProt P07947); conditions: at 0.1 µM
Sequence of Tyrosine-protein kinase Yes (Homo sapiens) (P07947 2-543 limits assumed): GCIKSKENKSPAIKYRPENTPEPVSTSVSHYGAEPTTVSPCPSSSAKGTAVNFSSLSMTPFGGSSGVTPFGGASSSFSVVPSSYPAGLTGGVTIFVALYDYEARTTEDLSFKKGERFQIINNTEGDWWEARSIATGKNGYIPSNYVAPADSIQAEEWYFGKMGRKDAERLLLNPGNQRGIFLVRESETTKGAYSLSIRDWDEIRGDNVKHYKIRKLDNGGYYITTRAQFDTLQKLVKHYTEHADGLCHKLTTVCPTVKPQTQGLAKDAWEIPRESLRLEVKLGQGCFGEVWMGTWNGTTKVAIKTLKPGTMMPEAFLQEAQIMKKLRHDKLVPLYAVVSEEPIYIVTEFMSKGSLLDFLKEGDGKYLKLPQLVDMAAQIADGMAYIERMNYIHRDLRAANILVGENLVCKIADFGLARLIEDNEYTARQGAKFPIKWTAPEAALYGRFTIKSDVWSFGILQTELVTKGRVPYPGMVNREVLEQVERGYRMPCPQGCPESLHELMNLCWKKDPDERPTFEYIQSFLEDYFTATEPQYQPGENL

[13] = target: Tyrosine-protein kinase Yes (Homo sapiens) (UniProt P07947); conditions: at 1 µM
[14] = target: T3, Tyrosine-protein kinase ZAP-70 (Homo sapiens) (UniProt P43403); conditions: at 0.1 µM
T3 sequence (whole entry): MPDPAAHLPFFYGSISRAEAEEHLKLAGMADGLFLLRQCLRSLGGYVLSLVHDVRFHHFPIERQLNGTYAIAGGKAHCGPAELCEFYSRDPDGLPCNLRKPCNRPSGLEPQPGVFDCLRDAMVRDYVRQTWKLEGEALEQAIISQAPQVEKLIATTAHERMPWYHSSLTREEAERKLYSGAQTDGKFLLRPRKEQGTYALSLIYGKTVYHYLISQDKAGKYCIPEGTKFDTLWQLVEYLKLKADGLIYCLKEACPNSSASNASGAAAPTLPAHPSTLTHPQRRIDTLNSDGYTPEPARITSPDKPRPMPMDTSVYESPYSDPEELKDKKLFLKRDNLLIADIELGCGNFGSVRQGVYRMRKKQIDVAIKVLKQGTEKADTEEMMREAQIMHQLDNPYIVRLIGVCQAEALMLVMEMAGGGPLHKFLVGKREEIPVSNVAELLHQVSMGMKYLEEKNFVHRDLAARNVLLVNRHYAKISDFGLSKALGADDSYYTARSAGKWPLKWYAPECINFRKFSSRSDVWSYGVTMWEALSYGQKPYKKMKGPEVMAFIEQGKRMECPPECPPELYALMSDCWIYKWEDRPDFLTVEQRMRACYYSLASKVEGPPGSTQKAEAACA

[15] = target: T3, Tyrosine-protein kinase ZAP-70 (Homo sapiens); conditions: at 1 µM
[16] = target: Serine/threonine-protein kinase B-raf (Homo sapiens) (UniProt P15056); conditions: at 0.1 µM
Sequence of Serine/threonine-protein kinase B-raf (Homo sapiens) (P15056 whole entry): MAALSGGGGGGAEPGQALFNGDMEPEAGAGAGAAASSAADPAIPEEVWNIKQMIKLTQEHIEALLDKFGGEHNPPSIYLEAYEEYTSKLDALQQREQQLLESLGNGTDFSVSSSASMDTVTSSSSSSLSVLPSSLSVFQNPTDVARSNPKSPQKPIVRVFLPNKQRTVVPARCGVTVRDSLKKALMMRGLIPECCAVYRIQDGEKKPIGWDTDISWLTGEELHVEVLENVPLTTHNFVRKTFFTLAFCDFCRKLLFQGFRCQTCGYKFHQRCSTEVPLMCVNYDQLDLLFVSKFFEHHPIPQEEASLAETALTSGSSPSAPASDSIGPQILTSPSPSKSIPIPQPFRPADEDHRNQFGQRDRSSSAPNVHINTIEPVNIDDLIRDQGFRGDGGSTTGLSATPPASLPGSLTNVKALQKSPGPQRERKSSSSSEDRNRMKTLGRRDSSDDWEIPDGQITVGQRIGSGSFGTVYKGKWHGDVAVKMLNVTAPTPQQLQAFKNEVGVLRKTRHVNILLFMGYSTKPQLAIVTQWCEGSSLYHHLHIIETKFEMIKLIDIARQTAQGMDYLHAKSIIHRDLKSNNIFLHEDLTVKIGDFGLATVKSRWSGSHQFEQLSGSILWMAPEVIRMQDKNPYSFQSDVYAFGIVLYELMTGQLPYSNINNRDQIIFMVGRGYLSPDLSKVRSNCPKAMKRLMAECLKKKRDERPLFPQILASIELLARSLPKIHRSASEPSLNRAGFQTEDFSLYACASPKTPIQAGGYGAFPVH

[17] = target: Serine/threonine-protein kinase B-raf (Homo sapiens) (UniProt P15056); conditions: at 1 µM
[18] = test system: Serine/threonine-protein kinase B-raf (Homo sapiens), P15056 [V600E]; conditions: at 0.1 µM
Sequence of Serine/threonine-protein kinase B-raf (Homo sapiens), P15056 [V600E] (P15056 whole entry V600E): as the sequence (P15056 whole entry) above, with V600E counted along it

[19] = test system: Serine/threonine-protein kinase B-raf (Homo sapiens), P15056 [V600E]; conditions: at 1 µM
[20] = target: RAF proto-oncogene serine/threonine-protein kinase (Homo sapiens) (UniProt P04049); conditions: at 0.1 µM;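 note: values are mean CRAF kinase inhibition from profiling of the GSK Published Kinase Inhibitor Set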
Sequence of RAF proto-oncogene serine/threonine-protein kinase (Homo sapiens) (P04049 whole entry): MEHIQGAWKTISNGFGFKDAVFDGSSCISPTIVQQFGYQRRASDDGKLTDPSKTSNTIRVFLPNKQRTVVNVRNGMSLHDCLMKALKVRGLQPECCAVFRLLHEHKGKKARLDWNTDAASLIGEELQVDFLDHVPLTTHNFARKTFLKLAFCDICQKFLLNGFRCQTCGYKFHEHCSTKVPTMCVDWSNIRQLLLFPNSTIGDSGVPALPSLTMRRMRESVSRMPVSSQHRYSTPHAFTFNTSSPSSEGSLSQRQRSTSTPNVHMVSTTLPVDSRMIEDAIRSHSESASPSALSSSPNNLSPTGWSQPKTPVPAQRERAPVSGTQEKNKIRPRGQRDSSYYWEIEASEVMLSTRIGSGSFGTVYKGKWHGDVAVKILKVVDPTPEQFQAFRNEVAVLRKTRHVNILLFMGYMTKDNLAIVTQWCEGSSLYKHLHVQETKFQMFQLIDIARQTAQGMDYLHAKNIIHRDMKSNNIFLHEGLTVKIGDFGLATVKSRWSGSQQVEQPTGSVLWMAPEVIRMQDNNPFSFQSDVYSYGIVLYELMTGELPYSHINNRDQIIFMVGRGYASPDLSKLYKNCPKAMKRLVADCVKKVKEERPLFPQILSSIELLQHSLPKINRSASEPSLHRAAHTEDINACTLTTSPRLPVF

Sequence of Tyrosine-protein kinase Fgr (Homo sapiens) (P09769 2-529 limits assumed): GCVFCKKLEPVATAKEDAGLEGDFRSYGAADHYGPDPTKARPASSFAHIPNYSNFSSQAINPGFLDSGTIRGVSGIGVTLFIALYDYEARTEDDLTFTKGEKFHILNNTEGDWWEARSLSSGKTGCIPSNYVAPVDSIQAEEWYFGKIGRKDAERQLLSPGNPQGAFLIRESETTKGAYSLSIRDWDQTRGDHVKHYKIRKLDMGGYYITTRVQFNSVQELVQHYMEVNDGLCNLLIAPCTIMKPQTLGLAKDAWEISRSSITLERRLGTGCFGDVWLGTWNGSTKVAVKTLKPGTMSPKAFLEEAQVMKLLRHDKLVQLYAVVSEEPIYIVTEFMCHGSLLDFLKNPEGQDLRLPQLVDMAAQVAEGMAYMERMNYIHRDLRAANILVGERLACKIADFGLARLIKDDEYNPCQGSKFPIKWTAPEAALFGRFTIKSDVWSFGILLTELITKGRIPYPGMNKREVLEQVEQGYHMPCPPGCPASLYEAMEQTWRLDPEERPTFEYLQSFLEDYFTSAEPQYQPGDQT

Row | Compound | inhibition [1] [%] | inhibition [2] [%] | inhibition [3] [%] | inhibition [4] [%] | inhibition [5] [%] | inhibition [6] [%] | inhibition [7] [%] | inhibition [8] [%] | inhibition [9] [%] | inhibition [10] [%] | inhibition [11] [%] | inhibition [12] [%] | inhibition [13] [%] | inhibition [14] [%] | inhibition [15] [%] | inhibition [16] [%] | inhibition [17] [%] | inhibition [18] [%] | inhibition [19] [%] | inhibition [20] [%]
1 | COc1cc(C=NNc2ncnc3c2cnn3-c2ccccc2)ccc1O | 3.32 | 12.8 | 49.6 | 3.24 | 15.1 | 15.6 | 54.6 | 17.7 | 0.57 | 5.56 | 33.5 | 21.5 | 64.9 | 3.12 | 9.72 | 2.6 | 2.66 | 2.03 | 2.54 | -0.56
2 | COc1cccc(-n2ncc3c(N/N=C/c4cccc(F)c4)ncnc32)c1 | -5.17 | 7.31 | 32.6 | -0.74 | 3.31 | 0.44 | 6.78 | 9.42 | -0.15 | 3.08 | 8.11 | 6.17 | 31 | -0.37 | -0.02 | 4.04 | 5.91 | 3.95 | 5.71 | 0.69
3 | Cc1ccc(C(=O)NC2CCCCC2)cc1-c1ccc(C(=O)NCC2CC2)cc1 | 2.89 | 2.07 | 5.25 | 2.97 | 2.09 | 0.22 | -0.64 | -1.58 | -2.34 | 1.42 | -0.08 | 1.31 | 1.09 | 2.48 | 6.15 | 3.92 | 3.21 | 3.15 | 3.03 | 4.27
4 | O=C1NC(=O)C(c2cccc(Cl)c2)=C1Nc1ccc(O)c(Cl)c1 | 2.43 | -2.2 | 3.74 | 0.72 | 1.36 | -1.02 | 0.95 | -6.93 | 20 | -0.43 | 0.29 | 2.84 | 2.76 | 1.5 | 2.74 | 1.14 | 6 | 0.91 | 7.11 | 0.68
5 | CC1=C(C(=O)Nc2ccc3[nH]ncc3c2)C(c2ccc3ccccc3c2)CC(=O)N1 (stereo not given) | 10.6 | 3.21 | 15.1 | 2.44 | 4.08 | 0.05 | 3.17 | 0.1 | 4.98 | 3.61 | 6.2 | 16.6 | 62.9 | 3.08 | 2.98 | 8.21 | 43.5 | 8.51 | 45.2 | 1.05
6 | COc1ccc(-c2ccncc2)cc1C(N)=O | 1.48 | 3.69 | 4.6 | 2.23 | 2.25 | 5.04 | 2.52 | 4.29 | -3.25 | 1.12 | 0.74 | -1.44 | 3.66 | -0.9 | 1.01 | 6.32 | 8.48 | 5.07 | 5.66 | 1.23
